Assay outcomes: PubChem BioAssay, National Center for Advancing Translational Sciences (NCATS)
Tau fluor counter: counter-screen for tau fibril formation inhibitors; AID 1463; Potency, µM (series often up to 57.7 µM), inactives show at the top dose activity change, negative = decrease; hit rate 0.93% among 280,000; tau K18 P301L Alexa594 fluorescence, heparin fibrillization; also: nearly all actives have a fitted effect of over 55% in size
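Human K18 P301L tau (15 uM unlabeled plus 0.24 uM Alexa 594-labeled, final) in 100 mM sodium acetate pH 7 was mixed with compound and 20 uM heparin and incubated 6 hr at 37 C.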
Tau ThT inhib: tau fibrillization inhibition (ThT binding) | Potency, µM (series often up to 57.4 µM), inactives show at the top dose activity, negative = inhibition, hits mostly inhibitors | P10636 | hit rate 2.1% among 270,000 | AID 1460 | recombinant tau K18 P301L (four-repeat tau fragment), heparin-induced fibrillization, ThT fluorescence; also: nearly all actives have a fitted effect of over 55% in size
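Aggregation was driven by heparin (20 uM final) acting on recombinant tau […] bearing P301L in 100 mM sodium acetate pH 7; fibrils were detected with Thioflavin T.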
KDM4E inh: blocks human JMJD2E demethylase activity; B2RXH2; JMJD2E catalytic domain, FDH-coupled NADH fluorescence (FDH is formaldehyde dehydrogenase); Potency, µM (top dose mostly 57.1 µM), inactives show at the highest dose activity change, negative = inhibition, actives largely listed as inhibitors; hit rate 1.6% among 230,000; AID 2147; active = well fitted inhibition curve with a large enough effect, not every such curve was filed as active; inconclusive = small, poorly fitted or top-dose-only effect, or another doubt; inactive = no such curve, though single readings can be large or run the other way;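 also: 0% = wells with enzyme and -100% = buffer wells without enzyme; nearly all actives have a fitted effect of over 50% in size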
Tau FP inhib: blocks human tau fibril formation measured by polarization; K18 P301L tau heparin fibrillization, Alexa594 FP, 6 h; hit rate 0.39% among 280,000; Potency, µM (top dose mostly 57.7 µM), for the others: at the highest dose activity, negative = inhibition, actives largely listed as inhibitors; P10636; also: nearly all actives have a fitted effect of over 55% in size
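K18 P301L tau (15 uM unlabeled/0.24 uM Alexa 594-labeled, final) + compound + heparin 20 uM final; 100 mM NaOAc pH 7; 6 hr 37 C; ThT 30 uM final added, 1 hr RT; FP ex 555/em 632 nm.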
HPGD block: HPGD (human) dehydrogenase inhibition | P15428 | purified HPGD, NADH fluorescence kinetic, PGE2 substrate | Potency, µM, for the others: top-dose activity change, negative = inhibition, usual class: inhibitors | hit rate 4.3% among 150,000 | AID 894; active = well fitted inhibition curve with a large enough effect, not every such curve was filed as active; inconclusive = small, poorly fitted or top-dose-only effect, or another doubt; inactive = no such curve, though single readings can be large or run the other way
Target sequence (P15428 whole entry, looked up): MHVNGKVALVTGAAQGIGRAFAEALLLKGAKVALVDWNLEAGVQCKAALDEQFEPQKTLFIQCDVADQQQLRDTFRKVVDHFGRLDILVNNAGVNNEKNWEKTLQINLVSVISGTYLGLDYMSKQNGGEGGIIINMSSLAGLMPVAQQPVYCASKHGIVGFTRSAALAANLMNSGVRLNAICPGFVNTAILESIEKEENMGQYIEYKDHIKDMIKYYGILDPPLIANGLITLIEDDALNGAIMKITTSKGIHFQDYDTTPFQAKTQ
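NADH formation kinetics: reaction with 30 uM PGE2 and 1 mM NAD+ (final), 20 nM enzyme, Tris-HCl pH 8 with Tween 20, after 15 min compound preincubation at room temperature. Fluorescence change, last versus first of five reads.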
ALDH1A1 block: blocks purified human ALDH1A1 activity. AID 1030. P00352. Potency, µM (series often up to 75.3 µM), for inactives: top-dose activity, negative = inhibition, most hits filed as inhibitors. hit rate 7.3% among 220,000. Purified ALDH1A1, NADH fluorescence, propionaldehyde substrate; active = well fitted inhibition curve with a large enough effect, not every such curve was filed as active; inconclusive = small, poorly fitted or top-dose-only effect, or another doubt; inactive = no such curve, though single readings can be large or run the other way;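 also: plate controls were no enzyme wells and a reference inhibitor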
Target sequence (P00352 whole entry, looked up): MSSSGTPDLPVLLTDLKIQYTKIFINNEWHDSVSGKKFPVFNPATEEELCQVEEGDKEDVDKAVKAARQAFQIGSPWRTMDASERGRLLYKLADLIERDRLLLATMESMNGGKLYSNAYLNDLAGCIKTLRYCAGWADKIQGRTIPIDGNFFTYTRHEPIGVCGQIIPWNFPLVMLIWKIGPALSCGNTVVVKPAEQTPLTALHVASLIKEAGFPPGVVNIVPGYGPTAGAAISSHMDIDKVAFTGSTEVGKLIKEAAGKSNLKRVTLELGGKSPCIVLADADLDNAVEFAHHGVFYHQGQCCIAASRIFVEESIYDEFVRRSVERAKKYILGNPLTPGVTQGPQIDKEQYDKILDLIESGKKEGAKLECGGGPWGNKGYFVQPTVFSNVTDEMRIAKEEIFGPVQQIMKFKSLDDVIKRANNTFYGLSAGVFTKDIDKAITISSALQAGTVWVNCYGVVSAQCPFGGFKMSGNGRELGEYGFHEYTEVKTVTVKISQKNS
Starred values were filed as active, the others as inactive; ? = inconclusive; · = no result given; [ ] = remark or other dose. Hits are enriched below; roughly 9.9% of the tested compounds scored in any of these assays. Unless noted, calls follow the shape of the dose curve; as a rule, active = well fitted curve in the direction sought with a large enough effect; inconclusive = small, poorly fitted or top-dose-only effect, or another doubt; inactive = no such curve, though single readings can be large; an effect the other way counts as inactive or inconclusive. Unless noted, % is scaled to controls: 0 for no effect and ±100 for the full control effect; potency is read from the fitted curve at half-maximal effect.

SMILES	Tau fluor counter	Tau ThT inhib	KDM4E inh	Tau FP inhib	HPGD block	ALDH1A1 block
CCOC(=O)C1CCCN(C(=O)c2cnn3c(C(F)(F)F)cc(-c4ccccc4)nc23)C1 (stereo not given)	-4.0%	-11.0%	-2.6%	-3.5%	25.1µM*	?
CCn1c(=O)c(-[n+]2ccccc2)c(O)c2ccccc21	-3.2%	-12.6%	-21.8%	-7.9%	-7.2%	25.1µM*
CC1=C(SCCC#N)S/C(=C2\SC(C)=C(SCCC#N)S2)S1	?	7.94µM*	-1.3%	?	17.8µM*	5.01µM*
O=[N+]([O-])c1ccccc1/C=N/n1c(-c2cccnc2)n[nH]c1=S	-21.7%	?	-4.4%	0.3%	?	?
CCC(C)C(NC(=O)OC(C)(C)C)C(=O)NC(C(=O)NC(C)C(N)=O)C(C)C (stereo not given)	-0.9%	-6.9%	-3.6%	10.1%	·	5.7%
Cc1ccc(C(=O)O)cc1-c1ccc(/C=C2\SC(=O)N(CC(=O)Nc3ccccc3)C2=O)o1	2.3%	?	?	0.9%	·	?
Cc1cccc(C)c1NC(=S)Nc1ccc(Cl)c(Cl)c1	-23.5%	2.6%	-2.2%	?	·	22.4µM*
COc1ccc(-n2c(SCC(=O)Nc3ccc4c(c3)OCO4)nc3c([nH]c4ccccc43)c2=O)cc1	?	1.6%	·	1.6%	·	·
c1ccc2oc(C3=NNC(=NC4CC4)SC3)cc2c1	-22.7%	14.1µM*	-11.9%	-7.4%	?	28.2µM*
CCn1c(O)c(C=Nc2ccccc2)sc1=S	?	?	-27.7%	2.6%	·	?
O=C(NCc1ccc(Cl)cc1)c1cc([N+](=O)[O-])ccc1Cl	16.4%	9.3%	9.5%	-2.9%	·	3.1%
COc1ccc(S(=O)(=O)N2CCC(C(=O)N3CCCCC3)CC2)cc1Cl	-10.7%	-16.1%	5.0%	-1.2%	15.8µM*	0.6%
COC(=O)c1c(NC(=O)COC(=O)Cn2cnc3ccccc32)sc2c1CCCC2	-7.6%	-11.3%	-2.6%	2.9%	-19.9%	14.1µM*
CCCCCOc1ccc2oc(=O)c3c(c2c1)CCCN3C(=O)CN1CCCC(C(=O)OCC)C1 (stereo not given)	-8.9%	?	-16.0%	?	-12.0%	25.1µM*
Cc1cc(Nc2ccc(N=Nc3ccc(O)c4ncccc34)cc2)nc(C)n1	·	·	·	·	-2.2%	-8.8%[13.5 µM]
CC(=O)N1CCC(=NNS(=O)(=O)c2cccc([N+](=O)[O-])c2)CC1	-13.6%	-16.7%	2.9%	-8.8%	-13.8%	11.2µM*
CN1CCN(C(=S)c2cn(CCOc3ccccc3F)c3ccccc23)CC1	-22.3%	-6.2%	-6.9%	12.3%	·	9.8%
Cc1cc(C(=O)NCC(=O)O)c(C)o1	-5.4%	-9.9%	3.8%	-6.1%	-11.8%	3.5%
C/C(=N\Nc1ccc(S(=O)(=O)N2CCOCC2)cc1[N+](=O)[O-])C(C)C	?	?	1.3%	1.7%	·	17.8µM*
COC(=O)CC1C(=O)NCCN1C(=O)CSc1nnc(Nc2ccc(C)cc2)s1 (stereo not given)	-8.4%	-7.5%	9.6%	0.3%	-11.2%	-3.9%
CCNC(=O)[C@H]1O[C@@H](n2cnc3c(N)nc(NCCc4ccc(CCC(=O)O)cc4)nc32)[C@H](O)[C@H]1O	-7.5%	-11.2%	?	-0.8%	-21.6%	-10.3%
Cc1ccc(NC(=O)CN2C(=O)/C(=C3\SC(=S)N(C4CCS(=O)(=O)C4)C3=O)c3ccccc32)cc1 (stereo not given)	-20.4%	-13.4%	3.1%	5.3%	-7.0%	1.41µM*
COc1ccc(CNC(=O)c2cnc3sc(N4CCOCC4)nn3c2=O)cc1	9.6%	5.8%	·	-8.0%	·	·
CCCCc1ccc(C(=O)Nc2ccc3nc(N4CCN(CC)CC4)cc(C)c3c2)cc1	?	?	·	-11.1%	·	·
CCOC(=O)C1(CCCc2ccccc2)CCN(C(=O)c2cncs2)CC1	-2.7%	-17.1%	1.3%	1.7%	·	5.62µM*
SMILES	Tau fluor counter	Tau ThT inhib	KDM4E inh	Tau FP inhib	HPGD block	ALDH1A1 block
Cc1ccc(NS(=O)(=O)c2ccc3[nH]c4c(c3c2)CCCCCC4)cc1Cl	7.08µM*[quencher]	-5.7%	·	-8.7%	·	·
COc1cc(C)c(NC(=S)Nc2cccc(Cl)c2C)cc1OC	-12.5%	-9.7%	?	-6.2%	-14.3%	?
NC(=O)c1cc(C(=O)c2ccc(Cl)cc2)c[nH]1	-5.6%	-4.5%	-2.8%	-7.0%	·	1.4%
O=C(CN(C1CCCCC1)C1CCCCC1)N1CCc2ccccc2C1	-1.1%	-18.3%	?	0.6%	1.9%	-22.8%
CCC(C)/C(C)=N/NC(=O)c1ccc(COc2ccc(Cl)c(C)c2)cc1 (stereo not given)	-5.8%	?	10.2%	-4.7%	-14.7%	12.6µM*
CC(C)COc1ccc(C(=O)N2CCC(c3nc4ccccc4s3)CC2)cc1	-11.1%	?	·	-0.6%	·	·
CCOC(=O)c1cc(-c2ccccc2)n(CC(=O)NC(C)(C)C)c1C	-10.0%	-1.4%	2.4%	-4.8%	·	?
O=[N+]([O-])c1cccc(-c2nc(N3CCOCC3)c3ccccc3n2)c1	-29.4%	-9.7%	4.5%	-0.5%	·	7.94µM*
COc1ccccc1NC(=O)N1c2ccc(F)cc2CCC1C (stereo not given)	7.7%	-9.1%	?	17.2%	-5.1%	22.4µM*
O=C(COc1ccc(Cl)cc1Cl)Nn1c(=S)[nH]c2ncccc2c1=O	-6.3%	?	-0.4%	4.1%	28.2µM*	-12.5%
Cc1ccc(CCc2nnc(SCC(=O)Nc3cc(Cl)ccc3Cl)n2-c2ccccc2)o1	-16.0%	-14.0%	-8.2%	-8.9%	-4.3%	25.1µM*
COc1cccc(C(c2sc3ncnn3c2O)N2CC(C)OC(C)C2)c1 (stereo not given)	-3.9%	-4.6%	0.2%	-0.8%	-9.7%	0.355µM*
O=C(CSc1nc2ccccc2s1)Nc1nccs1	-2.3%	-4.1%	4.0%	1.1%	-4.9%	1.7%
O=C(NCCN1C(=O)C2C3C=CC(C3)C2C1=O)Nc1ccc(Br)cc1 (stereo not given)	-13.3%	-5.4%	-3.9%	7.7%	-10.7%	11.2µM*
CCOC(=O)N1CCC(=NNc2ccc(S(N)(=O)=O)cc2[N+](=O)[O-])CC1	-7.8%	5.01µM*	7.5%	1.9%	·	?
CC(C)c1ccc(NC(=O)CSc2n[nH]c(=O)n2-c2ccc3c(c2)OCCO3)cc1	10.8%	17.3%	1.8%	-2.7%	·	11.2µM*
